Test results reported in the supplement of paper PMC10338343.
± gives the standard deviation.

Assays:
[1] = tested on: MILI (PIWIL2) piRISC loaded with piRNA #1 (26 nt); assay: pre-steady-state target cleavage rate (min^-1); guide: piRNA #1 5'p-UGAGGUAGUAGGUUGUAUAGUAUCCA; higher = faster piRNA-guided slicing of the target; conditions: auxiliary factor: 500 nM mouse GTSF1;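 note: 1 nM active piRISC with 0.1 nM target library at 33 °C single turnover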
Method in brief: (§1)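 A transcribed, DNA-blocked target RNA library […] was incubated at 33 °C for 0–8 or 0–960 min with 1 nM active affinity-purified piRISC carrying one synthetic guide, in HEPES–potassium acetate buffer with or without 500 nM GTSF1 partner protein. Uncleaved targets were then sequenced and normalised to depth and to weakly complementary targets. Data from three trials were pooled, with k3 capped at 0.0001 min^-1, and a burst-and-steady-state fit yielded the pre-steady-state cleavage rate.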

[2] = tested on: EfPiwi piRISC loaded with piRNA #1 (26 nt); assay: pre-steady-state target cleavage rate (min^-1); auxiliary factor: 500 nM Ephydatia muelleri Gtsf1; guide: piRNA #1 5'p-UGAGGUAGUAGGUUGUAUAGUAUCCA; MIWI and MILI are mouse PIWI proteins and EfPiwi is from a freshwater sponge; tags in brackets are library labels; higher = faster piRNA-guided slicing of the target
Method in brief: as §1

Sequence | pre-steady-state target cleavage rate [1] | pre-steady-state target cleavage rate [2]
GGAGACGGAUACUAUACAACCUACUACCUCA | 0.234 ± 0.018 | 0.221 ± 0.062
GGAGAGCAUACUAUACUACCUACUACCUCA | 0.195 ± 0.016 | 0.00584 ± 0.0027
GGAGACCAUACUAUACAACCUACUACCUCCA | 0.137 ± 0.018 | 0.0119 ± 0.0039
GGAGACCUUGCUAUACAACCUACUACCUCA | 0.114 ± 0.022 | 0.00436 ± 0.004
GGAGUGGAUUGAAUACAACCUACUACCUCA | 0.0713 ± 0.0073 | 0.00637 ± 0.0044
GGAGACGAUACUAUACAACCUACUUGCUCA | 0.155 ± 0.052 | 0.00371 ± 0.0014
GGAGACCUAACCUAUACAACCUACUACCUCA | 0.107 ± 0.056 | 0.0868 ± 0.028
GGAGACGAUACUAUACAACCUACUACGCUCA | 0.19 ± 0.02 | 0.00415 ± 0.0014
GGAGUGGAUACUAUACAAGCUACUUCCUCA | 0.0765 ± 0.0095 | 0.00402 ± 0.0022
GGAGACGAUACUAUACAUCCUACAACCUCA | 0.287 ± 0.022 | 0.00566 ± 0.0028
GGAGACCUAACUAUACAACGUACUACCACA | 0.0131 ± 0.0058 | 0.0055 ± 0.0049
GGAGACCUAUGUAUACAACCUACUGACCUCA | 0.0132 ± 0.0038 | < 0.0001
GGAGACGAUACUAUACAACCUACUACCUGA | 0.132 ± 0.02 | 0.0064 ± 0.002
GGAGUGGAUACAAUACAACCUACUACCUCA | 0.174 ± 0.0095 | 0.0165 ± 0.0068
GGAGUGGAUACAUAUACAACCUACUACCUCA | 0.114 ± 0.011 | 0.0717 ± 0.027
GGAGUGGAUCUAUACAACCUACUACCUCA | 0.155 ± 0.011 | 0.0612 ± 0.029
GGAGACGAUUCUAUACAACCUACUAGCUCA | 0.12 ± 0.013 | 0.00278 ± 0.0019
GGAGAGGAUAUCUAUACAACCUACUACCUCA | 0.0599 ± 0.0073 | 0.00594 ± 0.0046
GGAGAGGAUACUAUAGAACCUACUACCUGA | 0.0217 ± 0.005 | 0.00264 ± 0.0017
GGAGACCAUACUAUACAACCUACUACGUCA | 0.116 ± 0.017 | 0.0053 ± 0.0015

Sequence | pre-steady-state target cleavage rate [1] | pre-steady-state target cleavage rate [2]
GGAGUGGAAACUAUACAACCUACUACCACA | 0.129 ± 0.018 | 0.00336 ± 0.0029
GGAGUGGAUACUAAACAACCUAGUACCUCA | 0.0567 ± 0.011 | 0.00256 ± 0.0016
GGAGUGGAUACUAUACAACCUACUAGCUCA | 0.0481 ± 0.0088 | 0.00429 ± 0.0016
GGAGAGGAUACUAUACAAGCUACUACCACA | 0.243 ± 0.019 | 0.00317 ± 0.0019
GGAGUGGAUACAAUACAACGUACUACCUCA | 0.0223 ± 0.0023 | 0.00385 ± 0.0018
GGAGAGGUAUCUAUACAACCUACUACCUCA | 0.0739 ± 0.0068 | 0.0113 ± 0.0061
GGAGACGAUACUAUACAACCUAUCUACCUCA | 0.17 ± 0.017 | 0.00473 ± 0.0019
GGAGUGGAUACUAUACAACCUACUACCUCU [g2:g26:cont:t1U] | 0.231 ± 0.019 | 1.05 ± 0.27
GGAGAGGAUACUAUACAACCUUCUACCACA | 0.00472 ± 0.0023 | 0.00468 ± 0.0021
GGAGACGUUACUAUACAACCUACUAGCUCA | 0.0954 ± 0.016 | 0.0029 ± 0.0017
GGAGACCAUACUAUACAACCUACUACCCA | 0.0934 ± 0.019 | 0.00453 ± 0.0028
GGAGUGGAUACUAUACAACCAACUACCUCA | 0.00575 ± 0.0022 | 0.00568 ± 0.002
GGAGAGGAUACUUUACAACGUACUACCUCA | 0.018 ± 0.0029 | 0.00409 ± 0.0016
GGAGAGGAUACUUACAACCUACUACCUCA | 0.125 ± 0.012 | 0.00543 ± 0.0036
GGAGUCCUUACUAUACAACCUACUACCUCA | 0.174 ± 0.011 | 0.0555 ± 0.021
GGAGACGAUCUAUACAACCUACUACCUCA | 0.174 ± 0.013 | 0.0198 ± 0.01
GGAGACCUAUCUUAUACAACCUACUACCUCA | 0.145 ± 0.031 | 0.0118 ± 0.0052
GGAGACGAUUCUAUACAACCAACUACCUCA | 0.00752 ± 0.0023 | 0.00258 ± 0.0018
GGAGUGGAUACUAUAGAUCCUACUACCUCA | 0.251 ± 0.015 | 0.0045 ± 0.0029
GGAGACCAUUCUAUACAUCCUACUACCUCA | 0.235 ± 0.019 | 0.00435 ± 0.0029

Sequence | pre-steady-state target cleavage rate [1] | pre-steady-state target cleavage rate [2]
GGAGAGGAUACUAUACAACCGUACUACCUCA | 0.00509 ± 0.0031 | 0.00659 ± 0.0028
GGAGACGAUACUAUACUACCUACAACCUCA | 0.181 ± 0.017 | 0.00176 ± 0.0015
GGAGACGAUACUUUACAUCCUACUACCUCA | 0.257 ± 0.016 | 0.00465 ± 0.0027
GGAGACCAUACUAUACAACCUACUACACUCA | 0.204 ± 0.027 | 0.00487 ± 0.0033
GGAGAGGAUACUAAACAACCUACUACCUCA | 0.174 ± 0.012 | 0.00787 ± 0.0036
GGAGACCAUACUAUACUACCUACUACCUCA | 0.158 ± 0.017 | 0.00859 ± 0.0036
GGAGAGGAUACUAUACAUCGUACUACCUCA | 0.0374 ± 0.0069 | 0.00364 ± 0.0019
GGAGUGGACUACUAUACAACCUACUACCUCA | 0.156 ± 0.01 | 0.0107 ± 0.0041
GGAGACGAUACUAUACAACCUAGAUCCUCA | 0.00708 ± 0.0033 | 0.00272 ± 0.0017
GGAGACGAUACUAUACAUCCUAGUACCUCA | 0.0834 ± 0.019 | 0.0031 ± 0.001
GGAGAGGAUGACUAUACAACCUACUACCUCA | 0.0775 ± 0.015 | 0.01 ± 0.006
GGAGUGAAUACUAUACAACCUACUACCUCA | 0.175 ± 0.009 | 0.102 ± 0.037
GGAGACGAUUCUAUACAACCUACUACCACA | 0.219 ± 0.015 | 0.00382 ± 0.0024
GGAGACGAUACUUUACAACCUACUACCUCA | 0.189 ± 0.013 | 0.00691 ± 0.0033
GGAGACCAUACUAUCACAACCUACUACCUCA | 0.136 ± 0.019 | 0.0399 ± 0.014
GGAGAGGAUACUAUUCAACGUACUACCUCA | 0.0162 ± 0.0029 | 0.00415 ± 0.0012
GGAGAGGAUACUAUACAACCUACUUACCUCA | 0.162 ± 0.015 | 0.00951 ± 0.004
GGAGACCAUUCUUUACAACCUACUACCUCA | 0.0902 ± 0.012 | 0.0111 ± 0.0056
GGAGACCAUACUAACAACCUACUACCUCA | 0.114 ± 0.019 | 0.00859 ± 0.0041
GGAGACGAUACUAUACAACCUACUACCUCU [g2:g24:cont:t1U] | 0.24 ± 0.019 | 1.35 ± 0.49
